Bioassay records deposited in PubChem BioAssay by National Center for Advancing Translational Sciences (NCATS).
KB-V1 MDR tox: kills drug-selected multidrug resistant KB-V1 cells; Potency, µM (top dose mostly 46.1 µM), usual class: cytotoxic; 3.4% of 400,000 active; KB-V1 MDR cells viability, CellTiter-Glo, 72 h; also: % is scaled to controls: 0 for no effect and ±100 for the full control effect; nearly all actives have a fitted effect of over 60% in size
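KB-V1, DMEM (no phenol red) + 10% FBS; cpd pin-transferred, titration series; 72 h, 37 degrees C; CellTiter-Glo, luminescence. Data normalized, curve-fit.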
SW480 rerep: induces DNA re-replication in SW480 colon adenocarcinoma cells; SW480 DNA re-replication, Hoechst DNA content imaging, 48 h; Potency, µM (titrated, usually from 46.1 µM), without a hit: top-dose re-replication activation, actives largely listed as activators; 1.8% of 340,000 active; AID 624297; also: % of control where 0% means no effect; nearly all actives have a fitted effect of over 55% in size
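Image-based read-out: total Hoechst fluorescence of nuclei (405 nm excitation, 500-530 nm emission), with hits raising the fraction of high-intensity nuclei. SW480 colon cells incubated 48 hr with compounds at 37 C.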
KB-3-1 tox: kills parental KB-3-1 adenocarcinoma cells | Potency, µM (top dose mostly 46.1 µM), most hits filed as cytotoxic | 1.4% of 400,000 active | KB-3-1 viability, CellTiter-Glo ATP luminescence, 72 h; also: % is scaled to controls: 0 for no effect and ±100 for the full control effect; nearly all actives have a fitted effect of over 60% in size
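Screening of KB-3-1 cells (DMEM, 10% FBS, phenol-red free) ran from lowest to highest compound concentration; after 72 h at 37 °C viability was read luminescently and curves fitted.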
ELG1 DNA repair: ELG1-dependent DNA repair inhibition. HEK293T ELG1-luciferase reporter, luminescence, 16 h; DNA damage induced by 5-fluorouridine. Potency, µM (highest dose often 46.1 µM), without a hit: at the highest dose activity change, negative = inhibition, most hits filed as inhibitors. 2.3% of 330,000 active; also: % is scaled to controls: 0 for no effect and ±100 for the full control effect; nearly all actives have a fitted effect of over 55% in size
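5-Fluorouridine DNA damage + compound/DMSO, 2,000 cells/well, 16 h, 37 °C/5% CO2. ONE-Glo, 30 min RT, luminescence. Readout = decrease in reporter signal.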
MCF10A rereplic: inducers of DNA re-replication in MCF 10A breast cells | Potency, µM (highest dose often 46.1 µM), inactives show top-dose activity, positive = re-replication, usual class: activators | 2.9% of 350,000 active | MCF 10A DNA re-replication, Hoechst nuclear intensity, 48 h; also: % of control where 0% means no effect; nearly all actives have a fitted effect of over 50% in size
* hit, by the source's call; ! = not active in a repeat; [ ] = another dose, or the depositor's remark. Only some compounds are listed: those with a hit (about 8.1% of all), similar ones and a draw of the others. Calls follow the shape of the dose curve; as a rule, active = well fitted curve in the direction sought with a large enough effect; inconclusive = small, poorly fitted or top-dose-only effect, or another doubt; inactive = no such curve, though single readings can be large; an effect the other way counts as inactive or inconclusive. Potency is read from the fitted curve at half-maximal effect.

For CC1(C)Oc2ccc3ccc(=O)oc3c2-c2cn[nH]c21 the results were KB-V1 MDR tox inactive, SW480 rerep 3%, KB-3-1 tox inactive, ELG1 DNA repair inconclusive and MCF10A rereplic inconclusive.
`Oc1[nH]c2ccccc2c1C1=NCCCCC1` gave KB-V1 MDR tox inactive, SW480 rerep -6%, KB-3-1 tox inactive, ELG1 DNA repair -13% and MCF10A rereplic 12%.
Cc1nc2c(sc3nc4c(cc32)COC(C)(C)C4)c(=O)n1Cc1ccccc1 was read as KB-V1 MDR tox 5.2µM*, SW480 rerep -7%, KB-3-1 tox inactive, ELG1 DNA repair inconclusive and MCF10A rereplic 11%.
Screening COc1cc2[nH]c(=O)n(CCCC(=O)NC3CCCCC3)c(=O)c2cc1OC returned KB-V1 MDR tox inactive, SW480 rerep -6%, KB-3-1 tox inactive, ELG1 DNA repair -5% and MCF10A rereplic -5%.
Screening Cc1ccc(C)c(OCCC(=O)OCC(=O)Nc2ccc(Cl)cn2)c1 returned KB-V1 MDR tox inactive, SW480 rerep 18µM*, KB-3-1 tox inactive, ELG1 DNA repair 9% and MCF10A rereplic -1%.
`COc1cccc(/C=N/NC(=O)c2cc3cc([N+](=O)[O-])ccc3s2)c1O` gave KB-V1 MDR tox inconclusive, SW480 rerep 1.8µM*, KB-3-1 tox inconclusive, ELG1 DNA repair inconclusive and MCF10A rereplic inconclusive.
Screening COc1ccccc1NC(=O)c1sc2nc3c(c(C(F)(F)F)c2c1N)CN(C(C)=O)CC3 returned KB-V1 MDR tox inactive and KB-3-1 tox inactive.
`Brc1ccc(-c2nn3c(-c4ccco4)nnc3s2)o1` gave KB-V1 MDR tox 16µM*, SW480 rerep -6%, KB-3-1 tox inconclusive, ELG1 DNA repair -9% and MCF10A rereplic 0%.
Screening Cn1c(=O)c2c(nc(NCCNC(=O)c3ccco3)n2Cc2ccccc2)n(C)c1=O returned KB-V1 MDR tox inactive, SW480 rerep 0%, KB-3-1 tox inactive, ELG1 DNA repair -15% and MCF10A rereplic 26µM*.
`COc1ccc(CCNS(=O)(=O)c2cccc(S(=O)(=O)N3CCCC3)c2)cc1OC` gave KB-V1 MDR tox 18µM*, SW480 rerep -7%, KB-3-1 tox inactive, ELG1 DNA repair inconclusive and MCF10A rereplic 3%.
`Cc1ccn2cc(-c3ccc(NS(=O)(=O)c4ccccc4)cc3)nc2c1` gave KB-V1 MDR tox 16µM*, SW480 rerep -44%, KB-3-1 tox inactive, ELG1 DNA repair 6% and MCF10A rereplic inconclusive.
COC(=O)c1ccccc1NC(=O)N1c2ccccc2Sc2ccccc21 was read as KB-V1 MDR tox inactive, SW480 rerep 8%, KB-3-1 tox inconclusive, ELG1 DNA repair -6% and MCF10A rereplic 8.2µM*.
`COC(=O)c1ccccc1NC(=O)Cn1nnc(-c2ccc(OC)cc2)n1` gave KB-V1 MDR tox 15µM*!, SW480 rerep -2%, KB-3-1 tox inactive, ELG1 DNA repair inconclusive and MCF10A rereplic 16%.
For CCc1cc2c(Sc3nc4ccccc4s3)ncnc2s1 the results were KB-V1 MDR tox inconclusive, SW480 rerep inconclusive, KB-3-1 tox 12µM*, ELG1 DNA repair -13% and MCF10A rereplic inconclusive.
`CC(=O)c1ccc(NC(=O)Cn2ncc3c(C)n(Cc4ccc(F)cc4)c(C)c3c2=O)cc1` gave KB-V1 MDR tox inactive and KB-3-1 tox inactive.
COc1ccc2c(c1)[nH]c1c(=O)n(CCc3cnc[nH]3)cnc12 was read as KB-V1 MDR tox inactive, SW480 rerep -14%, KB-3-1 tox inactive, ELG1 DNA repair 3% and MCF10A rereplic 11%.
For Cc1cc2nc(-c3ccc(SCc4ccc(C(=O)O)cc4)nc3)[nH]c2cc1C the results were KB-V1 MDR tox inactive, SW480 rerep inconclusive, KB-3-1 tox inconclusive, ELG1 DNA repair inconclusive and MCF10A rereplic 12%.
COc1ccc(-n2c(SC)nc3sc4c(c3c2=O)CCN(C)C4)cc1 was read as KB-V1 MDR tox inactive, SW480 rerep 15%, KB-3-1 tox inactive, ELG1 DNA repair -3% and MCF10A rereplic inconclusive.
Screening C#C[C@]1(O)CCC2C3CCC4=CC(=O)CCC4C3CC[C@@]21C (stereo not given in full) returned SW480 rerep 3% and MCF10A rereplic -6%.
For Cc1cccc(C)c1NC(=O)Nc1nnc([C@@H]2C[C@H](O)[C@@H](CO)O2)s1 the results were KB-V1 MDR tox inconclusive and KB-3-1 tox inactive.
`O=C(CCCCC(=O)Nc1ccccc1Cl)Nc1ccccc1Cl` gave KB-V1 MDR tox inactive, SW480 rerep 2.9µM*, KB-3-1 tox inactive, ELG1 DNA repair 6% and MCF10A rereplic -1%.
Screening O=C(CN(Cc1ccc(Cl)cc1)C(=O)CNS(=O)(=O)c1ccc(F)cc1)NCC1CCCO1 (stereo not given) returned KB-V1 MDR tox inactive, SW480 rerep -4%, KB-3-1 tox inactive, ELG1 DNA repair -5% and MCF10A rereplic 2%.
Screening O=C1OCCN1C(=O)[C@H]1[C@H](c2ccc([N+](=O)[O-])cc2)C(c2ccc(F)cc2)=NN1c1ccc(Br)cc1 returned KB-V1 MDR tox inactive, SW480 rerep -1%, KB-3-1 tox inactive, ELG1 DNA repair inconclusive and MCF10A rereplic -31%.
`COc1ccc(-c2noc(N3CCC(C(=O)Nc4ccc(OC)cc4OC)CC3)n2)cc1` gave KB-V1 MDR tox inactive, SW480 rerep -9%, KB-3-1 tox inactive, ELG1 DNA repair 13µM* and MCF10A rereplic 6%.
CCCN(CCC)CC(O)Cn1cc(/C=C/C(=O)c2ccc(C)cc2)c2ccccc21 (stereo not given) was read as KB-V1 MDR tox inactive and KB-3-1 tox inactive.
Screening O=C(Cn1nnc(-c2ccccc2NC(=O)c2ccccc2F)n1)NC1CCCC1 returned KB-V1 MDR tox inactive, SW480 rerep -14%, KB-3-1 tox inactive, ELG1 DNA repair 19% and MCF10A rereplic 24%.
CC(C)OC(=O)c1c(NC(=O)c2ccco2)sc2c1CCCCC2 was read as KB-V1 MDR tox inactive, SW480 rerep -6%, KB-3-1 tox inactive, ELG1 DNA repair 6% and MCF10A rereplic 16µM*.
For CC(O/N=C/c1ccccc1OC(F)F)C(=O)Nc1cccc(S(=O)(=O)N2CCOCC2)c1 (stereo not given) the results were KB-V1 MDR tox 13µM*, SW480 rerep -54%, KB-3-1 tox inactive, ELG1 DNA repair inconclusive and MCF10A rereplic -28%.
